Test results reported in PubChem BioAssay (NCI).
The panel holds about 83,000 compounds, 20% with a hit somewhere; the sample as a whole holds those more often.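 Interpretation: 100, growth as untreated; towards 0, rising growth inhibition; 0, no net growth; 0 to -100, cell death. Compounds scoring below 10 were considered active.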 A number with no mark means an inactive call. Calls of active or inactive are those of the source.

The compounds below were run on SR leukemia (assay: NCI-60 one-dose screen, 48 h (100 = growth as untreated, 0 = no growth, -100 = all killed)). Conditions: 10 µM unless noted.
Protocol: Growth inhibition of the SR human tumor cell line is measured as a screen for anti-cancer activity. Cells are grown in 96 well plates and exposed to the test compound for 48 hours. Compounds are tested at a single concentration, which is 10^-5 M for most compounds. The reported endpoint is percent growth (GI% or GIPRCNT), where numbers from 0 - 100% represent growth inhibition, and numbers from -100% - 0 represent cell death. For example, a value of 40 represents 60% growth inhibition. A value of 0 means no net growth occurred over the course of the experiment. A value of -40 indicates 40% of cells at the beginning of the experiment died by the end of the experiment. A value of -100 means all cells are dead at the end of the experiment.
NCI-60 Human Tumor Cell Lines Screen was performed using the standard one-dose NCI protocol, which is described in more detail at https://dtp.cancer.gov/discovery_development/nci-60/default.htm.
Compounds with GIPRCNT values below 10 were considered active. Activity score was based on GIPRCNT using the following formula: […]
Score is 0 for GIPRCNT values of 100 or above, 50 for GIPRCNT values of 0, and 100 for GIPRCNT values of -100.
`CCN1CCN(Cc2cn(CC(=O)Nc3ccc4c(ccn4Cc4ccccc4)c3)nn2)CC1` gave a growth of 63.5%.
`CC(C)(C)n1cc(-c2ccnc(NCCCNS(=O)(=O)c3ccc(F)cc3)c2)c(-c2cccc(F)c2)n1` was tested, and the growth was 14.3%.
With `C=C1C(=O)O[C@H]2[C@H]1CC/C(COC(=O)NCc1ccc(Cn3c(=O)sn(CCI)c3=O)cc1)=C\CC[C@@]1(C)O[C@@H]21` the growth was -2.32% (active).
`C=CCc1c2c(c(OC)c3ccoc13)C(=O)/C(=C/c1ccccc1OC)O2` gave a growth of 48%.
In the case of `Cc1ccc(Cl)cc1Nc1nc(C(F)(F)F)ccc1C(=O)N/N=C/c1cccnc1`, the growth is reported as -5.74% (active).
`O=c1oc2ccc([N+](=O)[O-])cc2cc1Br` showed a growth of 85%.
With `O=C1CC(N2C(=O)/C(=C/C(Cl)=C\c3ccc([N+](=O)[O-])cc3)SC2=S)C(=O)N1c1ccc(Cl)cc1` (stereo not given) the growth was 4.86% (active).
In the case of `CCN(CC)CCOc1ccc(C(=C(C)c2ccc(Cl)cc2)c2ccc(OCCN(CC)CC)cc2)cc1`, the growth is reported as -54.4% (active).
`O=C1C(Cl)=C(Oc2ccccc2)C(=O)c2ccccc21` gave a growth of 48.8%.
For `COc1ccc(C(c2cc(OC)c(OC)c(OC)c2)N2CCN(c3ccccc3)CC2)cc1` (stereo not given), the growth was 33.2%.
In the case of `CCOC(=O)CSc1ncnc2c1c(-c1ccccc1)c(-c1ccccc1)n2-c1ccc(C)cc1`, the growth is reported as 80.4%.
For `CCOc1ccc(NC(=O)CSc2oc(-c3ccccc3)nc2S(=O)(=O)c2ccc(F)cc2)cc1`, the growth was 69.8%.
`COC(=O)/C(CCC=C(C)C)=C1\[C@@H](OC(C)=O)C[C@@]2(C)[C@H]1C[C@@H](O)[C@H]1[C@@]3(C)CC[C@H](NCCN)[C@@H](C)[C@@H]3CC[C@@]12C` was tested, and the growth was -17.8% (active).
`Cc1ccc(C(C(N)=O)C(C(N)=O)c2ccccc2)cc1` (stereo not given) was tested, and the growth was 92%.
With `O=C1/C(=C/c2ccc(Cl)c(Cl)c2)CN(C(=O)C(Cl)Cl)C/C1=C\c1ccc(Cl)c(Cl)c1` the growth was 4.68% (active).
Work on `CCO/C=N/C1=C(C#N)C(c2ccc(OC)cc2)c2sc3c(F)cccc3c2O1` (stereo not given) yielded a growth of 25.5%.
`O=c1oc2c(cnc3ccccc32)cc1-c1ccsc1` was tested, and the growth was 95%.
In the case of `CC(C)n1cnc2c(=S)nc[nH]c21`, the growth is reported as 74.8%.
Compound `COc1cc2c(c(OC)c1OC)-c1ccc(OC)c(=O)cc1[C@@H](NC(=O)CCl)CC2` has a growth of 36.3%.
`Cc1ccc(S(=O)(=O)N2CCCC2CO)cc1` (stereo not given) was tested, and the growth was 112%.
For `CN1CCN(C(=O)c2ccc(NC(=O)Nc3ccc(-c4nc(N5CCOCC5)c5cccn5n4)cc3)cc2)CC1`, the growth was 3.45% (active).
In the case of `O=C(c1ccccc1)C1C(=O)N2C(=S)N(c3ccccc3)C(=O)C2C1c1ccc(Cl)cc1` (stereo not given), the growth is reported as 101%.
`COc1cc(-c2nc(SCC(C)C)nc(Nc3cccc4ccccc34)c2C#N)cc(OC)c1OC` showed a growth of 40.7%.
For `COC(=O)CCC(=O)C(=O)OC`, the growth was -26.4% [10 mM] (active).
Compound `CC(C)N1CN2C(=S)NC3C2N(C1)C(=S)N3C` (stereo not given) has a growth of 88.6%.
In the case of `CCCCNc1ccc(C#N)c(OCCN(CC)CC)c1`, the growth is reported as 93.8%.
`CC(C)N1CCN(Cc2ccc3c(NNC(=O)c4ccccc4)nc4cc(F)ccc4n23)CC1` was tested, and the growth was 8.09% (active).
With `O=C(O)/C(=C\c1ccc(Cl)cc1)c1ccc(Cl)cc1` the growth was 96.8%.
With `Cc1nc2sc(C(=O)Nc3ccccc3)c(N)c2cc1C(=O)c1ccccc1` the growth was 8.32% (active).
For `COc1cc(-n2cc(-c3cc(O)c(C/C=C(\C)CCC=C(C)C)c(O)c3)nn2)cc2c1O[C@]1(C)CC[C@@H](O)C(C)(C)[C@H]1C2`, the growth was 4.49% (active).
With `CC1(C)CC2=C3C=C[C@@H]4[C@@]5(C)CCC(=O)C(C)(C)[C@@H]5CC[C@@]4(C)[C@]3(C)CC[C@@]2(C(=O)O)CC1=O` the growth was 71.7%.
`Nc1c(C(=O)Nc2ccccc2Cl)sc2nc3c(cc12)C(O)CCC3` (stereo not given) showed a growth of 13.4%.
In the case of `Oc1c(Cl)cc(Cl)c2ccc(Cn3cc(-c4ccc(C(F)(F)F)cc4)nn3)nc12`, the growth is reported as -16.8% (active).
With `O=C1/C(=C/c2ccccc2Br)COc2ccc(O)c(O)c21` the growth was 14.7%.
In the case of `CCOC(=O)/C=C1\S/C(=N\Nc2cc(=O)[nH]c3ccc(Cl)cc23)N(c2ccccc2)C1=O`, the growth is reported as 4.23% (active).
`C=CCn1cc(-c2nc3ccccc3s2)c2cc(-c3ccc4c5c(cccc35)C(=O)N(N)C4=O)ccc21` showed a growth of 89.7%.
In the case of `OCc1cccc(-c2ccc3ncc(-c4nc(NC5CC5)ncc4F)n3c2)c1`, the growth is reported as -13.5% (active).
`COC(C(=O)[C@@H](O)[C@@H](C)O)[C@@H]1Cc2cc3cc(O[C@H]4C[C@@H](O[C@H]5C[C@@H](O)[C@H](O)C(C)O5)[C@H](O)C(C)O4)cc(O)c3c(O)c2C(=O)[C@H]1O[C@H]1C[C@@H](O[C@H]2C[C@@H](O[C@H]3C[C@@H](OC)[C@H](O)C(C)O3)[C@@H](O)C(C)O2)[C@H](O)C(C)O1` (stereo not given in full) gave a growth of 33.9%.
`CC(=O)Nc1nc2ccc(NS(=O)(=O)c3cccc4c(N(C)C)cccc34)cc2[nH]1` gave a growth of 24.8%.
`S=C1CCSC(=S)N1CCCN1C(=S)CCSC1=S` showed a growth of 21%.
